Screens deposited in PubChem by several laboratories.
This is a sample that favours compounds with a hit; in the whole collection about 0.77% have one here.
zVAD death inh: L929 zVAD cell death inhibition; L929 zVAD necroptosis rescue, ATP luminescence, 24 h; with zVAD 60 µM; viability rescue, % at 10 µM; hit rate 0.38% among 220,000; AID 1377;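 active = activation, scaled between plate controls, above about 75%, limit read from the data; inactive = activation under that limit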;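 also: 0% = zVAD with DMSO and 100% = DMSO alone without zVAD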
m-calpain inh: blocks pig calpain II enzyme activity. purified calpain II, fluorogenic peptide substrate, 30 min. inhibition, % at 16 µM. hit rate 0.37% among 220,000. AID 1236;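 active = inhibition above about 50%, limit read from the data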
HSV augment: HSV replication enhancement. HSV replication augmentation in cells, fold increase. maximum fold increase. hit rate 0.005% among 220,000; in the data active = maximum fold increase above about 1.5; tested in PC3 cells
TNF necrop inh: TNF-alpha cell death inhibition in Jurkat FADD-/- cells; Jurkat FADD-/- TNF necroptosis rescue, ATP luminescence, 24 h; 0 = TNF only, 100 = no-TNF cells; activation (protection from cell death), % at 10 µM; hit rate 0.068% among 220,000;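 active = activation, meaning protection from cell death, of at least 50% relative to plate controls; inactive = activation below 50%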;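 also: necroptosis triggered by 40 ng/mL TNF-alpha added together with compound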
zVAD necrop conf: confirmed blocker of zVAD induced death in L929 cells. shares compounds with zVAD death inh. L929 zVAD-induced necroptosis rescue, ATP luminescence, 24 h. activation (protection from necroptosis), % at 10 µM. hit rate 16% among 760;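 active = mean protection from necroptosis of at least 50% over duplicate tests; inactive = mean protection below 50%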;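 also: 0% = cells with zVAD alone and 100% = vehicle cells without zVAD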
The depositor's hits bear a star; i = inactive; . = no result given.

SMILES | zVAD death inh | m-calpain inh | HSV augment | TNF necrop inh | others
O=C(c1ccccc1)c1cn(CC(=O)N2CCCc3ccccc32)c2ccccc12 | -0.4 | 56.2* | i | -0.3
C[C@H]1CCC[C@@H](O)CCC/C=C/c2cc(O)cc(O)c2C(=O)O1 | 79.1* | -31.6 | i | 13.0 | zVAD necrop conf=0.6
Cc1cc([N+](=O)[O-])c2ccccc2[n+]1[O-] | 81.0* | -1.4 | i | -28.4 | zVAD necrop conf=66.6*
O=C(CNC1CCCC1)Nc1ccc(N2CCCCCC2)cc1 | 46.1 | -24.3 | i | 3.3
CCCCC/C=C\C/C=C\C/C=C\C/C=C\CCCC(=O)Nc1ccc(O)cc1 | . | 63.2* | i | .
CCN(CC)P(=O)(Oc1ccccc1)Oc1ccccc1 | -0.1 | 10.8 | i | 0.4
C[C@H]1CCC[C@H](O)CCCCCc2cc(O)cc(O)c2C(=O)O1 | 0.1 | 9.3 | i | 8.4
O=C(COC(=O)c1cccc(O)c1)Nc1ccc(Cl)cc1C(=O)c1ccccc1 | 2.7 | 52.6* | i | -0.8
CCOc1ccccc1OCC(=O)Nc1ccc(Cl)cc1C(=O)c1ccccc1 | . | 32.8 | i | 0.6
CC(=NCCCn1ccnc1)c1c(O)n(Cc2ccccc2)c(=O)[nH]c1=O | -0.6 | -12.6 | i | 0.5
